Screening results: PubChem, several laboratories
A selection: hits, their analogues and other compounds. The true share with any hit is near 1.9%.
EP2 mod: modulates human prostaglandin E2 receptor EP2 signaling | hit rate 0.83% among 260,000 | P43116 | induction, % at 25 µM | EP2-expressing cells, cAMP HTRF FRET, PGE2 co-stimulation;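 active = compounds whose cAMP rise, as percent of the full-agonist control response, exceeds 60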;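 note: rat C6 glioma line stably carrying human EP2 under a CMV promoter; the protocol text gives 20 µM as final concentration; 100% = response of wells given 1 µM PGE2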
S1P3 antag: blocks the human S1P3 receptor; Q99500; CHO S1P3 NFAT-BLA reporter, FRET fluorescence, antagonist mode; inhibition, % at 4.98 µM; hit rate 0.27% among 170,000;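 active = inhibition above the plate cutoff, the mean inhibition of test wells on that plate plus 3 SD, cut at about 28% in these data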;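 note: cells challenged with S1P at its EC80 of 0.8 µM; blue over green emission ratio from cleaved BLA substrate after 4 h stimulation; 0% = S1P-stimulated wells and 100% = unstimulated DMSO-only wells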
Target sequence (Q99500 whole entry, looked up): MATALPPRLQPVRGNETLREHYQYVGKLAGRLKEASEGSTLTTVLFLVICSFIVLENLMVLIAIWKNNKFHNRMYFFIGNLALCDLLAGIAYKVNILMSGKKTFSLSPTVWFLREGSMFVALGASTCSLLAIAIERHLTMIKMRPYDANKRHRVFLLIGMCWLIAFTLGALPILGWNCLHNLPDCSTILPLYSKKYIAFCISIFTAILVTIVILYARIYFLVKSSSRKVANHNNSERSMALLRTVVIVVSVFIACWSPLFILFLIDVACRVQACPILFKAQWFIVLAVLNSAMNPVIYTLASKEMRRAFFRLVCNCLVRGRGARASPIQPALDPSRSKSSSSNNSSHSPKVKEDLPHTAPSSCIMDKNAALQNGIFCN
Pf gametocyte: kills late stage P. falciparum gametocytes; P. falciparum stage V gametocytes, ATP luminescence, 24 h; inhibition, % at 10.9 µM; hit rate 0.065% among 150,000;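 active = inhibition above the mean plus 3 SD of compounds within the control limits, set per campaign, cut at about 38% in these data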;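 note: 0% = DMSO wells and 100% = medium only without gametocytes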
S1P4 ag: human S1P4 receptor agonism; O95977; S1P4-expressing cell line, agonist reporter assay; activation, % at 4.98 µM; hit rate 0.35% among 220,000; AID 1509; in the data active = activation above about 11%;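 note: 0% = DMSO vehicle and 100% = reference agonist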
EP2 antag: EP2 receptor (human) inhibition; P43116; C6 glioma cells expressing human EP2, cAMP TR-FRET; cells stimulated with saturating PGE2; inhibition, % at 25 µM; hit rate 0.52% among 260,000; AID 1422;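 active = percent inhibition above 40 after rounding to a whole number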;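 note: rat C6 glioma host cells with rolipram phosphodiesterase inhibitor present; the protocol text gives 20 µM as final concentration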
S1P4 antagonist: blocks the human S1P4 receptor | O95977 | S1P4-expressing cells, antagonist mode, reporter read-out | inhibition, % at 4.98 µM | hit rate 0.26% among 220,000; in the data active = inhibition above about 29%;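 note: 0% = wells stimulated with agonist and 100% = vehicle wells without agonist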
EP2 confirm: human EP2 receptor cAMP induction, negative in counter-screens. shares compounds with EP2 mod. C6 glioma EP2 cells, cAMP HTRF induction; plus low (about EC15) PGE2 agonist. calls only at 20 µM (by protocol). hit rate 47% among 1,300;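 active = cAMP induction above 50% in the main assay while under 30% in all four parallel counter assays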;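 note: rat C6 glioma cells stably expressing human EP2 receptor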
An asterisk follows results filed as active; i = inactive; · = not tested or not shown; + = active, no number.

SMILES	EP2 mod	S1P3 antag	Pf gametocyte	S1P4 ag	EP2 antag	S1P4 antagonist	EP2 confirm
CC(C)=CC(=O)OCC(=O)Nc1ccc(SC(F)F)cc1	-5	-14	20	1	2	-1	·
Cc1cccc(C)c1NC(=O)c1cncc(O)c1	3	·	·	·	9	·	·
O=C(C1CC1)N1CCC(c2nc3c(nnn3Cc3cccc(Cl)c3)c(=O)[nH]2)CC1	6	·	·	·	13	·	·
CCN(CC)C(=O)Cn1nc2c(C)cc3cc(C)ccc3n2c1=O	-14	·	·	·	6	·	·
Cc1cc(C)c2cc(C)c(SCC(=O)NCc3ccco3)nc2c1	77*	-8	3	1	7	-5	+
C1=C(c2ccccc2)Nc2ccccc2N=C1c1ccccc1	66*	13	·	0	3	-29	+
O=c1c2ccccc2c(=O)n(Cc2ccccc2)n1Cc1ccccc1	66*	-8	-9	1	3	-5	+
Cc1ccc(-c2oc3ccccc3c(=O)c2O)cc1	-15	-23	·	0	17	-19	·
CCOP(=O)(OCC)c1nc(-c2ccc(Cl)cc2Cl)oc1N1CCCCC1	52	-8	5	2	3	3	i
[N-]=[N+]=Nc1ccc(C(=O)CSC[C@H](NC(=O)CC[C@H](N)C(=O)O)C(=O)NCC(=O)O)cc1	82*	·	·	·	10	·	+
O=C(Nc1ccc(N2CCN(C(=O)c3ccco3)CC2)cc1)c1cccc(Cl)c1	-2	·	·	·	4	·	·
CC(C)c1ncc(CN2CCC(O)(c3ccc(F)cc3)CC2)cn1	-13	·	·	·	3	·	·
O=C(Nc1ccccc1-c1nc2ccccc2s1)c1ccc(Br)o1	78*	·	·	-3	13	-14	+
Cc1cc2c3c(c1)C1(SCC(=O)N1c1ccc(F)cc1)C(=O)N3C(C)(C)CC2C (stereo not drawn)	67*	·	2	2	3	-4	i
CCOC(=O)c1c(NC(=O)c2ccoc2C)sc(C(=O)N(C)C)c1C	54	·	-3	2	13	10	i
CCCCN1C(=O)/C(=C2\SC(N3CCCCC3)=NC2=O)c2ccccc21	65*	-11	-20	2	7	-5	+
CC(C)(C)c1cc(C(=O)NN)n(Cc2ccc(F)cc2)n1	-30	5	7	-2	2	-1	·
Cc1ccccc1OCC(O)CN1CCN(C)CC1 (stereo not drawn)	16	-8	7	2	6	-14	·
Cc1noc(C)c1CSc1nc2ccccc2c(=O)n1-c1ccc(F)cc1F	56	10	4	-1	·	-6	+
CCc1nc2ccccc2nc1N1CCN(S(=O)(=O)c2ccc(Cl)cc2)CC1	1	6	6	0	6	-4	·
CC(=O)c1ccc(S(=O)(=O)NCCCC(=O)NCCc2ccccn2)cc1	71*	14	-19	1	0	7	i
C=C(C)CN1CCN(C(=O)C(CC)Oc2ccccc2F)CC1 (stereo not drawn)	-20	·	·	·	6	·	·
CCOc1ccccc1NC(=O)c1c(Br)cnn1C	69*	-5	·	-1	3	-20	i
CCOC(=O)C1=C(C)OC(N)=C(C#N)C1c1ccc(OCC(N)=O)cc1 (stereo not drawn)	-9	·	·	·	9	·	·
CCCC1=C(C(=O)OCC)C(c2cccs2)C(C#N)=C(N)O1 (stereo not drawn)	63*	·	·	4	11	-15	i
SMILES	EP2 mod	S1P3 antag	Pf gametocyte	S1P4 ag	EP2 antag	S1P4 antagonist	EP2 confirm
COc1cnc(N(C)C)nc1Sc1cccc(Cl)c1	76*	·	·	-1	11	-4	+
CC(=O)OC1CC[C@@]2(C)C(CCC3C2CC(=O)[C@@]2(C)C3CC3CC(C)=CC(=O)C32)C1 (stereo partly drawn)	54	-2	·	-1	6	-2	·
CCOC(=O)c1c(NC(=O)c2ccc(-n3cnnn3)cc2)sc2c1CCCC2	58	-4	·	1	7	8	+
CCC1Oc2ccccc2N(Cc2ccccc2C)C1=O (stereo not drawn)	74*	·	1	2	6	-11	+
CCC(=O)N(CCC(c1ccccc1)c1ccco1)Cc1cccs1 (stereo not drawn)	46	·	·	-1	8	-4	·
CN(CC(=O)NCCc1ccc(Cl)cc1)S(=O)(=O)c1ccc2c(c1)c(=O)n(C)c(=O)n2C	-1	·	·	1	12	-13	·
CCc1nc(SCC(=O)Nc2ccccc2OC)c2ccccc2n1	0	·	·	·	9	·	·
CC(=O)Nc1ccc(/C=N/Nc2nc3ccccc3[nH]2)cc1	-4	-9	7	1	10	-7	·
CC(=O)N1c2ccccc2C(C)(c2ccccc2)CC1(C)C (stereo not drawn)	78*	·	·	-1	8	3	+
O=C(CSCc1cccc(Cl)c1)Nc1ccccc1-c1ccccc1	67*	2	4	0	9	3	+
C/C(=N\N(Cc1ccccc1)c1ccccc1)c1cccnc1	70*	3	-15	0	9	14	i
COc1ccccc1NC(=O)Nc1nnc(-c2ccco2)s1	-19	·	·	1	·	2	·
CCN(CC)c1nc(C#N)nc(N(CC)CC)n1	65*	-1	·	0	·	-8	i
CCN1/C(=C/c2cc[n+](CCCS(=O)(=O)[O-])c3ccccc23)Sc2ccccc21	-3	-54	·	0	8	-10	·
Cc1ccc(C2NC(=O)C(O)=C2C(=O)c2ccco2)cc1 (stereo not drawn)	2	·	·	·	14	·	·
CC(=O)Oc1ccc(/C=C2\C=C(c3ccc(C)cc3)OC2=O)cc1Br	-45	·	·	·	14	·	·
CN(C)c1ncc(S(=O)(=O)c2ccccc2)c(-c2ccccc2Cl)n1	66*	·	20	-1	5	-4	+
O=C(NC1CCCCC1)N(CCc1nc2ccccc2[nH]1)Cc1ccc(F)cc1	-22	·	·	·	12	·	·
O=C(COC(=O)c1cccnc1)Nc1cccc(Cl)c1Cl	-32	·	·	·	4	·	·
CC(C)c1nc(SCc2c(F)cccc2Cl)c2c(=O)n(C)c(=O)n(C)c2n1	80*	-17	·	0	11	-38	+
